E coli growth-1 = counter-screen for AddAB inhibitors: E. coli growth inhibition. E. coli V3065 growth, OD600 absorbance, 18 h. AID 449728. inhibition, % at 11.9 µM. 0.27% of 330,000 active;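 active means inhibition above the campaign's mean inhibition across all tested compounds plus 3 SD, cut at about 9.9% in these data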;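 further: uninfected addAB+ strain grown without phage in ampicillin broth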
E coli growth-2 = E. coli growth inhibition; Escherichia coli growth, OD600, 23 h; active compounds read low; OD600 absorbance (no concentration beside the values); 0.21% of 330,000 active; AID 1053175;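 active means OD600 absorbance below the run mean of sample wells minus 3.6 SD, in any replicate, cut at about 0.56 in these data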
phage Ecoli inh = E. coli growth loss with phage present; 0.26% of 360,000 active; inhibition, % at 11.9 µM; AID 651602; growth absorbance; in the data active means inhibition above about 11%
Tat export inh = inhibitors of E. coli Tat protein transport; AID 488895; 0.036% of 340,000 active; E. coli MC4100 TorA-mCherry Tat export, fluorescence; inhibition, % at 10 µM;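 active means mean replicate inhibition at least 50% and at least half of replicates individually reaching 50%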;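 further: exported cargo escapes ClpAP degradation while cytoplasmic cargo is degraded and loses fluorescence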
AddAB inh = less growth of phage-infected E. coli with AddAB | E. coli expressing H. pylori AddAB, absorbance growth | inhibition, % at 11.9 µM | 0.29% of 330,000 active | AID 435030; in the data active means inhibition above about 12%
RecBCD conf = growth loss of phage-infected V66 E. coli, RecBCD confirmation screen; shares compounds with phage Ecoli inh; E. coli V66 + T4 2- phage, growth OD; inhibition, % at 11.9 µM; 45% of 890 active; AID 651982;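 active means mean inhibition over triplicates exceeding the hit threshold derived in the original primary screen, cut at about 11% in these data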
Ecoli viability = inhibits E. coli viability, flagging RecBCD hits as nonselective. shares compounds with phage Ecoli inh. absorbance (OD) growth. inhibition, % at 11.9 µM. 29% of 890 active. AID 651983; in the data active means inhibition above about 20%;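 further: E. coli strain V66 grown with compound alone and no phage infection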
AddAB counter = growth loss of phage-infected AddAB E. coli, RecBCD counter-screen; shares compounds with phage Ecoli inh; AID 651984; 45% of 890 active; inhibition, % at 11.9 µM; E. coli expressing H. pylori AddAB + T4 phage, OD growth; gene 2 mutant T4, recBCD-deleted host;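 active means mean inhibition above the solvent-only control wells' mean plus 3 SD, cut at about 22% in these data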;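 further: higher means less bacterial growth from phage killing when AddAB is blocked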
Large screens that a line does not name were inactive (follow-up assays come after a bar, where shown). This is a sample that favours compounds with a hit; in the whole collection about 0.5% have one here.

Fc1cccc(/C=N/Nc2nncc3ccccc23)c1	none (no result: E coli growth-2)
O=S(=O)(Nc1ncccn1)c1ccc(NC(=S)Nc2ccccc2Cl)cc1	phage Ecoli inh 11.2 (no result: E coli growth-2) | RecBCD conf inactive | Ecoli viability inactive | AddAB counter inactive
Oc1c(Cl)c(Cl)c2ncccc2c1Cl	none (no result: E coli growth-1, AddAB inh)
COc1cccc(N=Nc2ccc(O)c3ncccc23)c1	phage Ecoli inh 13 (no result: E coli growth-2) | RecBCD conf inactive | Ecoli viability inactive | AddAB counter inactive
CCCCC(=O)N1CC=CC(c2ccc(OC)cc2)N(Cc2ccc(F)cc2)C(=O)C1C (stereo not drawn)	none (no result: E coli growth-1, phage Ecoli inh, Tat export inh, AddAB inh)
COC(=O)C(N)Cc1ccc(O)c(O)c1 (stereo not drawn)	none
CCOc1ccc(Cn2cc(F)c(=O)[nH]c2=O)cc1	none
Cc1ccc(C=NNc2cn[nH]c(=O)n2)o1	none (no result: E coli growth-1, phage Ecoli inh, Tat export inh, AddAB inh)
CCCCCCC(=O)N1CCN(c2cc3c(cc2F)c(=O)c(C(=O)O)cn3CC)CC1	none (no result: E coli growth-2)
C(=N\Nc1nncc2ccccc12)/c1ccccn1	E coli growth-1 10.2, phage Ecoli inh 19.3 (no result: E coli growth-2) | RecBCD conf 20.4 | Ecoli viability 27.1 | AddAB counter 23.7
Nc1nc(=O)n(C2OC(CO)C(O)C2O)cc1F (stereo not drawn)	phage Ecoli inh 21 (no result: E coli growth-1, E coli growth-2, Tat export inh, AddAB inh) | RecBCD conf 26 | Ecoli viability 21 | AddAB counter 53
O=C1c2ccccc2NC(c2ccc(-c3cccc(F)c3)o2)N1O (stereo not drawn)	phage Ecoli inh 12 | RecBCD conf inactive | Ecoli viability inactive | AddAB counter inactive
Oc1c(I)cc(Cl)c2cccnc12	E coli growth-1 44, E coli growth-2 0.12, phage Ecoli inh 32, AddAB inh 31 | RecBCD conf 43 | Ecoli viability 49 | AddAB counter 40
N#Cc1ccc(-c2ccc(C3Nc4ccccc4C(=O)N3O)o2)cc1 (stereo not drawn)	none
Nc1nc(N)c2cc(Sc3ccc(Cl)cc3)ccc2n1	phage Ecoli inh 101 (no result: E coli growth-1, E coli growth-2, Tat export inh, AddAB inh) | RecBCD conf 102 | Ecoli viability 104 | AddAB counter 103
NCC[C@H](O)C(=O)N[C@@H]1C[C@H](N)[C@@H](O[C@H]2O[C@H](CN)[C@@H](O)[C@H](O)[C@H]2O)[C@H](O)[C@H]1O[C@H]1O[C@H](CO)[C@@H](O)[C@H](N)[C@H]1O	phage Ecoli inh 100.3, Tat export inh 126.1 (no result: E coli growth-1, E coli growth-2, AddAB inh) | RecBCD conf 99.8 | Ecoli viability 100.3 | AddAB counter 101.1
O=C(CC1CC=CCCC(=O)OCC(Cc2ccccc2)NC1=O)NC(CO)Cc1ccccc1 (stereo not drawn)	none (no result: E coli growth-1, phage Ecoli inh, Tat export inh, AddAB inh)
C=CCC(CC(=O)NCCO)C(=O)NC(COC(=O)C(CC=C)Cc1ccc(F)cc1)c1ccccc1 (stereo not drawn)	none (no result: E coli growth-1, phage Ecoli inh, Tat export inh, AddAB inh)
CC(NC(=O)CCC1CCC(=O)N1)c1ccccc1 (stereo not drawn)	none (no result: E coli growth-1, phage Ecoli inh, Tat export inh, AddAB inh)
CCCCC(=O)NC(c1cccc([N+](=O)[O-])c1)c1ccc2cccnc2c1O (stereo not drawn)	phage Ecoli inh 19 (no result: E coli growth-1, AddAB inh) | RecBCD conf 16 | Ecoli viability inactive | AddAB counter 25

Compound activity: PubChem BioAssay, several laboratories
